From PubChem BioAssay (Tox21)
“And” between values parts separate entries of the source, which are not always exact repeats. Identical values can stand only once. Results filed as inconclusive are left out. Where a call stands in place of a potency, no number is given. The source holds several records for some structures; these can differ, active in one and inactive in another. The source made the active and inactive calls. Unless noted, calls follow the shape of the dose curve; as a rule, active = well fitted curve in the direction sought with a large enough effect in the repeat runs; inconclusive = weak or mixed curves; inactive = no such curve, though single readings can be large; an effect the other way counts as inactive or inconclusive.

How the values were obtained:
[1] = qHTS RealTime-Glo MT Cell Viability Assay in HepG2 cells - 16 hour (AID 1224885); also: nearly all actives have a fitted effect of over 50% in size
Summary of the method: (§1)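 HepG2 suspension premixed with RealTime-Glo reagents is plated at 600 cells per well and left 5 h at 37 C/5% CO2. Compounds in DMSO then go in, and bioluminescence reflecting viable cell number is recorded over 40 h.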

[2] = qHTS RealTime-Glo MT Cell Viability Assay in HEK293 cells - 24 hour (AID 1224886); also: nearly all actives have a fitted effect of over 50% in size; also: potency is read from the fitted curve at half-maximal effect
Summary of the method: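 Reads taken at 0, 8, 16, 24, 32 and 40 h from the same wells. HEK293 cells (600/well) carried RealTime-Glo reagents from seeding, with compound added after a 5 h settle at 37 C.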

[3] = qHTS RealTime-Glo MT Cell Viability Assay in HEK293 cells - 8 hour (AID 1224887); also: nearly all actives have a fitted effect of over 50% in size; also: potency is read from the fitted curve at half-maximal effect
Summary of the method: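 Measured as luminescence from the same continuously cultured HEK293 wells at successive time points (0, 8, 16, 24, 32, 40 h) after compound addition. Reagent present from seeding; dosing at 5 h; incubation 37 C.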

[4] = A CellTox Green Cytotoxicity Assay to monitor cytotoxicity in HEK293 cells - 16 hour (AID 1224888); also: nearly all actives have a fitted effect of over 35% in size
Summary of the method: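 Homogeneous no-lysis format: HEK293 cell suspension mixed with CellTox Green reagent, seeded, incubated 5 h at 37 C/5% CO2, then dosed by pintool with compound in DMSO.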

[5] = A CellTox Green Cytotoxicity Assay to monitor cytotoxicity in HepG2 cells - 8 hour (AID 1224890); also: nearly all actives have a fitted effect of over 45% in size
Summary of the method: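 Fluorescent DNA-binding dye, 600 HepG2 cells/well, 5 h preincubation then compound in DMSO; same plates read at 0–40 h, 37 C.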

[6] = qHTS assay to identify small molecule antagonists of the estrogen receptor alpha (ER-alpha) signaling pathway using the BG1 cell line in the presence of 0.1 nM 17-beta-estradiol - cell viability counter screen (AID 1259241); also: nearly all actives have a fitted effect of over 40% in size
Summary of the method: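 VM7Luc4E2 cells (endogenous ER-alpha, 4×ERE-luciferase), hormone-starved 5 days in charcoal-stripped FBS, were treated with compounds plus 0.1 nM 17beta-estradiol for 22 hr at 37C; viability read in same wells as CellTiter-Fluor live-cell protease fluorescence.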

[7] = qHTS assay to identify small molecule antagonists of the androgen receptor (AR) signaling pathway using the MDA cell line in the presence of 0.5 nM R1881 - cell viability counter screen (AID 1259242); also: nearly all actives have a fitted effect of over 45% in size
Summary of the method: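 Human breast carcinoma MDA-kb2 cells, cultured without CO2, receive compounds alongside 0.5 nM (final) R1881 agonist. After 16 hr at 37C, viability is taken as live-cell protease signal.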

[8] = molecular target: Androgen receptor (Homo sapiens) (UniProt P10275); experiment: qHTS assay to identify small molecule antagonists of the androgen receptor (AR) signaling pathway using the MDA cell line in the presence of 0.5 nM R1881 (AID 1259243); also: nearly all actives have a fitted effect of over 50% in size
Summary of the method: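 Cells: MDA-kb2 (MMTV-luc). Stimulus: 0.5 nM R1881. Time: 16 hr, 37C, no CO2. Detection: ONE-Glo luminescence after 30 min at RT.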

[9] = molecular target: Estrogen receptor (Homo sapiens) (UniProt P03372); experiment: qHTS assay to identify small molecule antagonists of the estrogen receptor alpha (ER-alpha) signaling pathway using the BG1 cell line in the presence of 0.1 nM 17-beta-estradiol (AID 1259244); also: nearly all actives have a fitted effect of over 50% in size
Summary of the method: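 Seeding of stripped-serum-adapted VM7Luc4E2 cells, 24 h attachment, compound transfer, then 0.1 nM final 17beta-estradiol; after 22 h incubation, ONE-Glo reagent and luminescence reading.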

[10] = qHTS assay to identify small molecule HDAC inhibitors (AID 1259364); also: potency is read from the fitted curve at half-maximal effect;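 also: wild-type HCT-116 cells with endogenous class I/II HDAC activity; nearly all actives have a fitted effect of over 45% in size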
Summary of the method: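 After a 2 hr compound incubation (37C, 5% CO2), HCT-116 cells seeded at 1,500/well the day before received HDAC-Glo reagent; signal read as luminescence after 30 min at room temperature.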

[11] = qHTS assay to identify small molecule HDAC inhibitors - cell viability counter screen (AID 1259365)
Summary of the method: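 Wild-type HCT-116 cells were seeded at 1,500 per well, incubated overnight at 37 C, then exposed to compounds in DMSO for 2hr. Viability was read by CellTiter-Glo luminescence after 30min at room temperature.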

[12] = qHTS assay to identify small molecule agonists of the sonic hedgehog signaling (Shh) pathway - cell viability counter screen (AID 1259366); also: nearly all actives have a fitted effect of over 50% in size
Summary of the method: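 NIH/3T3-derived 3T3 Gli1-Luc cells (stable Gli1-responsive firefly luciferase reporter) were seeded, rested 4 hr at 37 C/5% CO2, then exposed to compounds in DMSO for 24 hr; viability was read by CellTiter-Fluor fluorescence in the same wells.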

[13] = qHTS assay to identify small molecule antagonists of the sonic hedgehog signaling (Shh) pathway (AID 1259369; calls by dose curve; also: nearly all actives have a fitted effect of over 45% in size; also: potency is read from the fitted curve at half-maximal effect)
Summary of the method: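 Gli1 transcriptional reporter (firefly Luc) in NIH/3T3 background, conditioned-medium activated. 24hr exposure, luminescence endpoint.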

[14] = qHTS assay to identify small molecule agonists of the androgen receptor (AR) signaling pathway in the presence of an antagonist - cell viability counter screen (AID 1259379); also: nearly all actives have a fitted effect of over 25% in size; also: potency is read from the fitted curve at half-maximal effect
Summary of the method: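 Counter screen for cell viability run in parallel with the AR agonist-mode luciferase assay. MDA-kb2 cells were co-treated with nilutamide (3.0uM final) and compounds, then incubated 16 hr at 37C, and CellTiter-Fluor fluorescence was measured.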

[15] = qHTS RealTime-Glo MT Cell Viability Assay in HepG2 cells - 0 hour (AID 1224889); also: nearly all actives have a fitted effect of over 50% in size
Summary of the method: as §1

[16] = qHTS assay to identify small molecule antagonists of the sonic hedgehog signaling (Shh) pathway - cell viability counter screen (AID 1259367); also: nearly all actives have a fitted effect of over 55% in size
Summary of the method: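 CellTiter-Fluor signal in conditioned medium-stimulated 3T3 Gli1-Luc cells, 23 hr compound exposure, 37C.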

[17] = qHTS assay to identify small molecule agonists of the sonic hedgehog signaling (Shh) pathway (AID 1259368; calls by dose curve; also: series mostly up to about 92 µM; nearly all actives have a fitted effect of over 15% in size)
Summary of the method: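 Stable NIH/3T3 Gli1-Luc reporter clone; 24 hr cpd exposure after a 4 hr settling period; luminescence endpoint.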

[18] = molecular target: Estrogen receptor beta (Homo sapiens) (UniProt Q92731); experiment: qHTS assay to identify small molecule agonists of the estrogen receptor beta (ER-beta) signaling pathway (AID 1259377; active = well fitted activation curve with a large enough effect in the signal ratio in the repeat runs, not every such curve was filed as active; the % refers to the signal ratio)
Summary of the method: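 ER-beta-UAS-bla HEK293T (GripTite) cells carrying a UAS-driven beta-lactamase reporter, in medium with 2% charcoal-stripped FBS, were exposed to compounds for 16 hr at 37C; LiveBLAzer B/G FRET substrate was then added and fluorescence read after 2 hours at room temperature.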

[19] = qHTS assay to identify small molecule phospholipidosis (PLD) inducers (AID 1259344; active = well fitted curve in the direction sought with a large enough effect; an effect the other way counts as inactive or inconclusive)
Summary of the method: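 Accumulated phospholipid, stained red by LipidTOX during 24 h compound treatment of HepG2 cells at 37 C, is quantified from images as pit number and intensity, normalised per cell using Hoechst-stained nuclei.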

[20] = molecular target: Estrogen receptor beta (Homo sapiens) (UniProt Q92731); experiment: qHTS assay to identify small molecule antagonists of the estrogen receptor beta (ER-beta) signaling pathway (AID 1259378; active = well fitted inhibition curve with a large enough effect in the signal ratio in the repeat runs, not every such curve was filed as active; the % refers to the signal ratio)
Summary of the method: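 Antagonist mode: compounds added to beta-lactamase reporter HEK293T ER-beta-UAS cells stimulated with E2 (1nM final), 16 hr at 37C. LiveBLAzer B/G FRET substrate, 2 hours room temperature, fluorescence read-out.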

Chain of Androgen receptor (Homo sapiens) (P10275 whole entry, looked up): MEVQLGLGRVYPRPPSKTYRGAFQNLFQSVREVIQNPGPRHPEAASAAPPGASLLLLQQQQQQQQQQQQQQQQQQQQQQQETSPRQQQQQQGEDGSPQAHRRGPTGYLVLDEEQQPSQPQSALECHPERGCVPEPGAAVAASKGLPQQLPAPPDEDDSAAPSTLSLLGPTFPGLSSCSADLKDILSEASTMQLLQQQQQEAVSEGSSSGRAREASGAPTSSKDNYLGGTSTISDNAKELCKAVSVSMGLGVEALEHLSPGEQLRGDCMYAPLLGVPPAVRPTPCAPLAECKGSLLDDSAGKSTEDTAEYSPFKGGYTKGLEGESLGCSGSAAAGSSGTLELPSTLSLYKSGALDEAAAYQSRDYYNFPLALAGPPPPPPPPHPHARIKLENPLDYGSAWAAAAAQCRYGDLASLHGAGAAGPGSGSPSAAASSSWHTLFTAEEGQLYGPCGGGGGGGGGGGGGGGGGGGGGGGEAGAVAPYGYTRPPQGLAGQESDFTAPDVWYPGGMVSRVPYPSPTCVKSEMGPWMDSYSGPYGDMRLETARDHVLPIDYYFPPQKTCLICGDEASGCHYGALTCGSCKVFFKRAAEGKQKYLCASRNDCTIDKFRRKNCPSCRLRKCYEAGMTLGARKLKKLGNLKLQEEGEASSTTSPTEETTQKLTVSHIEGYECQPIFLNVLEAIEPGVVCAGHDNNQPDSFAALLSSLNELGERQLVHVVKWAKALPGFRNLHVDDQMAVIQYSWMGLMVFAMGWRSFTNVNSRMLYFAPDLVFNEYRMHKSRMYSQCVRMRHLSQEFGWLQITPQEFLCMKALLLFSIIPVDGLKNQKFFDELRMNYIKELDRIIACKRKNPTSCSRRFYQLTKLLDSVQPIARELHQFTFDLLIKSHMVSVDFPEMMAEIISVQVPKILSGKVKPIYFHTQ
Chain of Estrogen receptor beta (Homo sapiens) (Q92731 whole entry, looked up): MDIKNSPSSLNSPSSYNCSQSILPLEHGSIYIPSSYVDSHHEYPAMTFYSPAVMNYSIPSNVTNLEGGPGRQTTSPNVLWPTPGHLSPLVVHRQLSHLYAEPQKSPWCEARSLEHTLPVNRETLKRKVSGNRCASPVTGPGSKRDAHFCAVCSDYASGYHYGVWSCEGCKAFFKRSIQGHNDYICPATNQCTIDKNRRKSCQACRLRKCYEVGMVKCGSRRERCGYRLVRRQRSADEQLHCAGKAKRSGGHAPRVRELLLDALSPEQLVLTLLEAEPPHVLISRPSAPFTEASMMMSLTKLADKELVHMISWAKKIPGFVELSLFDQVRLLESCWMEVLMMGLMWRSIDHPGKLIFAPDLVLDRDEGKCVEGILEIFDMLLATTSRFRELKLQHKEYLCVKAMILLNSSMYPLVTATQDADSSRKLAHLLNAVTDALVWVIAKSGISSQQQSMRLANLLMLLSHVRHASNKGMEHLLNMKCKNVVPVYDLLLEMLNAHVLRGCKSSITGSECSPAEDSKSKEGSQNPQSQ
Chain of Estrogen receptor (Homo sapiens) (P03372 whole entry, looked up): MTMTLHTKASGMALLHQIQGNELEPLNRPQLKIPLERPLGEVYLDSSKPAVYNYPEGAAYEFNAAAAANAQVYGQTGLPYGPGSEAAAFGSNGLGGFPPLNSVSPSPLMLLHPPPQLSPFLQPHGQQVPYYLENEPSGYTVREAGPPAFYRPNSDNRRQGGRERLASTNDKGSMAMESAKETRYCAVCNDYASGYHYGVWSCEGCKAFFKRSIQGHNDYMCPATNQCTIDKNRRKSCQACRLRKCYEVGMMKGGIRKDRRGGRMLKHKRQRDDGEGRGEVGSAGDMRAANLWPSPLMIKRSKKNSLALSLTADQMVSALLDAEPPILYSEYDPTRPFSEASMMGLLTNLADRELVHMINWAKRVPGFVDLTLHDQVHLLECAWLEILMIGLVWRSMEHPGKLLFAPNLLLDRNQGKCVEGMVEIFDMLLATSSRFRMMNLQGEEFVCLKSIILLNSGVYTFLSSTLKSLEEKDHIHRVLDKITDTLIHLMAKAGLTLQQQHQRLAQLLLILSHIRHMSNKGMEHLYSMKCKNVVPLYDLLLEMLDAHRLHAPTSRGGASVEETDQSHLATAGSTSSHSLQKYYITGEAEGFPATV

Compound | outcome [1] | Potency [2] | Potency [3] | outcome [4] | Potency [5] | Potency [6] | outcome [7] | Potency [8] | Potency [9] | Potency [10] | outcome [11] | Potency [12] | Potency [13] | Potency [14] | Potency [15] | Potency [16] | outcome [17] | Potency [18] | outcome [19] | Potency [20]
CCc1cccc(C)c1N | inactive | inactive | inactive | inactive | inactive | inactive | inactive | inactive | inactive | inactive | inactive | inactive | inactive | inactive | – | – | – | – | – | –
Oc1cccc2ccccc12 | inactive | inactive | inactive | inactive | inactive | inactive | inactive | – | – | inactive | inactive | inactive | 6.28 µM (active) and 15.4 µM (active) | inactive | inactive | inactive | inactive | inactive | – | –
COc1cc(Cc2cnc(N)nc2N)cc(OC)c1OC | inactive | inactive | inactive | inactive | inactive | inactive | inactive | – | inactive | inactive | inactive | inactive | inactive | inactive | – | inactive | inactive | inactive | inactive | inactive
COCCCOc1ccnc(CS(=O)c2nc3ccccc3[nH]2)c1C (stereo not given) | inactive | 10.9 µM (active) and inactive | 19.4 µM (active) and inactive | inactive | inactive | inactive | inactive | – | – | 30.5 µM (active) and inactive | inactive | inactive | inactive | 48.4 µM (active) and inactive | inactive | inactive | inactive | inactive | inactive | inactive
CCCCCCCCCCCCc1ccccc1 | inactive | inactive | inactive | inactive | inactive | inactive | inactive | – | – | inactive | inactive | inactive | inactive | inactive | inactive | inactive | – | – | – | –
C=CCNC(N)=S | inactive | inactive | inactive | inactive | inactive | inactive | inactive | – | – | inactive | inactive | inactive | inactive | inactive | inactive | – | inactive | inactive | inactive | inactive
CCCCOC(=O)COc1ccc(Cl)cc1Cl | inactive | inactive | inactive | inactive | inactive | inactive | inactive | – | – | inactive | inactive | inactive | inactive | inactive | inactive | inactive | inactive | – | – | –
FC(F)(F)c1ccc(Cl)c(Cl)c1 | inactive | inactive | inactive | inactive | inactive | inactive | inactive | inactive | inactive | inactive | inactive | inactive | inactive | inactive | – | inactive | inactive | inactive | – | inactive
